# Shiga inhibitor: blocks Shiga toxin action in Vero cells; AID 2315; inhibition, % at 38.7 µM; Vero cells, Shiga toxin protein synthesis inhibition reporter; 290,000 compounds, 9.2% hits; in the data active = inhibition mostly above about 28%, no sharp cut-off; inactive = mostly below about 43%; also: 0% is about no effect
# Pf growth 96h: P. falciparum growth inhibition at 96 hour, primary screen for plastid delayed-death inhibitors | P. falciparum luciferase reporter growth, 96 h | Potency, µM (highest dose often 28.7 µM), inactives show at the top dose activity change, negative = inhibition, actives largely listed as inhibitors | 320,000 compounds, 6.9% hits | AID 504834; also: potency is read from the fitted curve at half-maximal effect; % is scaled to controls: 0 for no effect and ±100 for the full control effect
#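 Two-generation exposure (96 h) targets delayed-death phenotype. Reporter parasites carrying integrated firefly luciferase, in red cells at 2% hematocrit and 0.05% parasitemia final, kept at 37 C, 5% CO2; luminescence loss indicates inhibition.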
# NS1 inh: influenza NS1 inhibition | Potency, µM (series often up to 46.1 µM), without a hit: at the highest dose activity, positive = more growth | 270,000 compounds, 0.4% hits | AID 2326; calls by dose curve; also: potency is read from the fitted curve at half-maximal effect; actives are rising curves; nearly all actives have a fitted effect of over 50% in size
#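 S. cerevisiae expressing influenza A NS1, grown in glucose, washed, then diluted 1:100 into pH 6.0 -URA galactose medium with 23 nl compound. Growth recovery read as OD600; NS1-free strain serves as control.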
# Pf growth 48h: P. falciparum growth inhibition at 48 hours (one generation) | 310,000 compounds, 5.9% hits | Potency, µM (doses to about 28.7 µM), for inactives: at the highest dose activity change, negative = inhibition, usual class: inhibitors | P. falciparum luciferase growth in erythrocytes, 48 h; also: potency is read from the fitted curve at half-maximal effect; % is scaled to controls: 0 for no effect and ±100 for the full control effect
#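 Luminescence readout; reporter = integrated firefly luciferase in P. falciparum. RBC culture at 2% hematocrit, 0.1% parasitemia final, 37 C/5% CO2; decreased signal taken as growth inhibition.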
# CHX counter: counter-screen for Shiga toxin inhibitors: cycloheximide protein synthesis inhibition. 300,000 compounds, 12% hits. max response, %. AID 2314. cell reporter, cycloheximide protein synthesis inhibition counterscreen; in the data active = max response mostly above about 13%, no sharp cut-off; inactive = mostly below about 14%; also: read at 38.3 µM for the half of the compounds with a filed dose; 0% is about no effect
# * hit, by the source's call; ? = inconclusive; . = no result shown; [ ] = another dose, or the depositor's remark. In the library only some 21% were active in any assay of this set; here they are far more common. Unless noted, calls follow the shape of the dose curve; as a rule, active = well fitted inhibition curve with a large enough effect; inconclusive = small, poorly fitted or top-dose-only effect, or another doubt; inactive = no such curve, though single readings can be large or run the other way.
SMILES,Shiga inhibitor,Pf growth 96h,NS1 inh,Pf growth 48h,CHX counter
CC(C)(C)OC(=O)N1C=CCC1CN1C(=O)COCC1=O (stereo unspecified),17.3,.,.,.,10.1
Cn1c(SCC(=O)NCC2CCCO2)nnc1-c1ccco1 (stereo unspecified),.,-12.4%,.,1.1%,.
CNC(=O)Oc1ccc2c(c1)[C@]1(C)CCN(C)[C@@H]1N2C,-14.4,3.7µM*,-18.8%,8.28µM*,-2.4
O=c1n(-c2ccccc2)c(=O)n(Cc2ccccn2)n1Cc1ccccn1,13.6,.,3.8%,-8.7%,0.3
CC(C)c1cc(Nc2cccc(O)c2)cc(C(C)C)c1O,9.7,11.7µM*,-24.5%,?,10.3
COc1cc(CNc2ccc3[nH]c(=O)[nH]c3c2)ccc1OCc1ccccc1,18.4,?,19.3%,-4.8%,14.3
Cc1c(C(=O)NCc2cccnc2)oc2ccc(S(=O)(=O)N3CCCC(C)C3)cc12 (stereo unspecified),21.6,5.86µM*,-31.0%,?,-0.5
CSc1nc(NNC=O)cc(Oc2ccc(NC(C)=O)cc2)n1,.,1.9%,16.8%,26.3%,-1.2
O=C(Nc1ccccc1)Nc1ccccc1C(=O)NCC1CC1,3.0,11.6%,-5.2%,?,12.2
CCCCN(C)CCNC(=O)c1ccc(Cn2c(=S)[nH]c3ccc(Br)cc3c2=O)cc1,-1.7,10.4µM*,.,?,7.7
CN(C)C(=O)Nc1ccccc1CC[N+](=O)[O-],-2.1,17.4%,.,-5.5%,7.4
CS(=O)(=O)c1cnc(-c2ccccc2)nc1Oc1ccc(F)cc1,12.9,?,5.7%,13.1µM*,0.6
CC(=O)N(C)c1ccc(N=Nc2c(C)[nH]n(-c3ccccc3)c2=O)cc1,-9.2,11.7µM*,2.6%,?,-1.3
COc1ccc(-c2noc(-c3ccc(Cl)cc3)n2)cc1,48.4*,?,3.3%,221.5%,24.9*
COc1ccc(CC2(CO)CCN(S(=O)(=O)N(C)C)CC2)cc1,19.3,5.86µM*,-7.8%,24.8%,-1.7
O=S(=O)(NCCCc1ccccc1)c1ccc(Cl)cc1,-4.4,9.28µM*,-24.5%,6.0%,-1.4
CCN(c1ccccc1)S(=O)(=O)c1ccc(Cl)c(C(=O)N2CCCC2)c1,.,?,.,-11.2%,.
Cn1c(=O)oc2cc(S(=O)(=O)N3CCc4ccccc43)ccc21,17.4,16.3%,0.0%,?,8.6
COc1ccc(NC(=O)c2c(Cl)nc3ccccn23)cc1,74.0*,102.6%,-17.2%,147.3%,31.7*
O=C(NCc1ccco1)C1(S(=O)(=O)c2ccc(Cl)cc2)CC1,-7.1,?,-5.3%,?,2.4
CCn1c(SCC(=O)c2c[nH]c3ccccc23)nc2cc(S(=O)(=O)N3CCOCC3)ccc21,-3.4,2.33µM*,12.2%,9.28µM*,-1.9
CCN(CC)S(=O)(=O)c1ccc(OC)c(NC(=O)c2cc(C)on2)c1,-17.2,6.1%,1.6%,11.1%,12.2
COc1ccc(C)cc1NC(=O)CN(c1ccccc1F)S(C)(=O)=O,2.9,54.5%,-1.7%,29.2%,-1.7
CSc1nsc(NC(=O)OCc2ccc(Cl)cc2)n1,12.3,231.3%,-90.7%,-0.9%,11.2
COc1ccc(NC(=O)CN(C)C(=O)c2ccc(-c3ccccc3Cl)o2)cc1,.,0.329µM*,.,0.37µM*,.
SMILES,Shiga inhibitor,Pf growth 96h,NS1 inh,Pf growth 48h,CHX counter
Cc1ccc(CN=Cc2[nH]c3ccc(Br)c(Cl)c3c2O)cc1,1.2,.,-45.8%,3.29µM*,4.4
COc1ccc(Br)cc1C(=O)NC(=S)Nc1ccc(CN2CCOCC2)cc1,3.1,4.65µM*,-32.1%,?,10.0
Cn1c(SCC(=O)Nc2ccccc2F)nnc1-c1cccs1,43.4*,34.0%,6.3%,-3.4%,26.0
CCCCCCCCC(=O)N1CCN(c2cc3c(cc2F)c(=O)c(C(=O)O)cn3CC)CC1,17.9,?,2.5%,?,-0.8
COC(Cc1ccccc1N1CCCC1=O)OC,-11.3,-32.0%,-8.6%,8.3%,-2.6
COc1ccc(C(=O)Nn2cnc3ccccc3c2=O)c(OC)c1,39.0*,462.2%,7.9%,241.4%,25.6*
COc1ccc([C@H]2OCC3C2CO[C@@H]3c2ccc(OC)c(OC)c2)cc1OC (stereo partly specified),-14.9,.,.,.,-2.2
Cc1nc2ccccn2c1C(=O)NN,-4.2,-3.9%,-8.4%,3.6%,-0.7
